Source: PubChem BioAssay
Pf gametocyte: P. falciparum stage V gametocyte viability inhibition; P. falciparum stage V gametocytes, ATP luminescence, 24 h; inhibition, % at 10.9 µM; 0.065% of 150,000 active; AID 743093;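 active means inhibition above the mean plus 3 SD of compounds within the control limits, set per campaign, cut at about 38% in these data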
MEKK3 PB1 HTS: raises or lowers MEK5 binding to the human MEKK3 PB1 domain; Q99759; 1.4% of 290,000 active; bead-based flow cytometry, Alexa488-MEK5 binding to MEKK3; actives lie on both sides; 0 = blocked by unlabeled MEK5, 100 = vehicle; binding response (% of control), % at 10 µM;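 active means binding response more than 3 SD above or below the average of its plate-row segment, actives on both sides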;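 further: Alexa488 bead fluorescence after subtracting the streptavidin-only scavenger bead signal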
Target sequence (Q99759 whole entry, looked up, the tested form may be a part): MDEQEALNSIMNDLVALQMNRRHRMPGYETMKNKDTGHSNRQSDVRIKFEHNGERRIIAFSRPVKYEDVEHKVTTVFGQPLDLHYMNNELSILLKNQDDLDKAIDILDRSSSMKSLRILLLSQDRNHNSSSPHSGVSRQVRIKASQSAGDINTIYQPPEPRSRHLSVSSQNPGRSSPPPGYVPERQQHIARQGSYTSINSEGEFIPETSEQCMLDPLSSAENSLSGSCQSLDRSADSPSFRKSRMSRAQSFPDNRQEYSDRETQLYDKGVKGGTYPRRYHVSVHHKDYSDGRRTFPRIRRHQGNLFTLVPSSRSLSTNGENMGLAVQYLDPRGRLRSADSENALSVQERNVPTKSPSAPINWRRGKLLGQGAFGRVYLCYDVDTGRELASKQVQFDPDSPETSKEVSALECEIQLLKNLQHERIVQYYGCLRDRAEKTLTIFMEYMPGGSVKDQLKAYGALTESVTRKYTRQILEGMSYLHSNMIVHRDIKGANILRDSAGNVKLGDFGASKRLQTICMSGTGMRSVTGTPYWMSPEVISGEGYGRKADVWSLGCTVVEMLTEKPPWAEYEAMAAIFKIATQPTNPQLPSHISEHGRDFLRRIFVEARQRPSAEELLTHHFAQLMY
MEKK2wt PB1 HTS: raises or lowers MEK5 binding to wildtype human MEKK2 PB1 domain. Q9Y2U5. bead flow cytometry, Alexa488-MEK5 binding to MEKK2 WT; actives lie on both sides. binding response (% of control), % at 10 µM. 1.1% of 290,000 active; in the data active means binding response below about 67% or above about 130%
MEKK2mut PB1 HTS: signal of MEK5 binding to mutant human MEKK2 PB1 domain. percent response, % at 10 µM. bead flow cytometry, Alexa488-MEK5 binding to MEKK2 mutant. 0.35% of 290,000 active; in the data active means percent response above about 24%, passing the limit was not always enough
Arbovirus inh: arbovirus infection inhibition; arbovirus infection cell-based antiviral screen; AID 1251; inhibition, % at 10 µM; 0.37% of 200,000 active; in the data active means inhibition above about 30%
MEKK2wt confirm: raises or lowers MEK5 binding to wildtype human MEKK2, retest; bead flow cytometry, Alexa488-MEK5 binding to MEKK2 WT; actives lie on both sides; AID 1892; shares compounds with MEKK3 PB1 HTS; binding response (% of control), % at 10 µM; 2.4% of 5,900 active; in the data active means binding response below about 16% or above about 210%; inactive means in between
MEKK2mut-MEK5: signal of MEK5 binding to mutant human MEKK2, retest; AID 1893; bead flow cytometry, Alexa488-MEK5 binding to MEKK2 mutant; percent response, % at 10 µM; shares compounds with MEKK3 PB1 HTS; 2% of 5,900 active; in the data active means percent response mostly above about 71%, no sharp cut-off; inactive means mostly below about 38%;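 further: higher means compound restores mutant binding toward wildtype level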
MEKK3-MEK5 inh: MEKK3-MEK5 PB1 inhibition, single concentration confirmation. shares compounds with MEKK3 PB1 HTS. bead flow cytometry, Alexa488-MEK5 binding to MEKK3; active compounds read low. binding response (% of control), % at 10 µM. 1.8% of 5,900 active. AID 1894;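 active means binding response below 72% of control, or above a set upper limit, though filed actives all read lower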;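 further: lower values mean stronger disruption of MEK5 binding to MEKK3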
Numbers stand for hits; . = inactive; / = no result given; [ ] = dose if it differs, or a comment. An excerpt weighted towards active compounds, which were near 2.4% of everything screened.

SMILES	Pf gametocyte	MEKK3 PB1 HTS	MEKK2wt PB1 HTS	MEKK2mut PB1 HTS	Arbovirus inh	MEKK2wt confirm	MEKK2mut-MEK5	MEKK3-MEK5 inh
O=C(NC1CCCC1)C(c1cccnc1)N(C(=O)c1csnn1)C1CCCC1 (centres undefined)	.	75[inhibitor]	.	.	.	.	.	.
COc1ccc(CCNC(=O)COc2ccc([N+](=O)[O-])cc2)cc1	/	.	.	.	.	/	/	/
Nc1c(N(CCO)C(=O)COc2ccc(Cl)cc2)c(=O)[nH]c(=O)n1Cc1ccccc1	/	131	.	.	.	.	.	.
COc1ccc(-c2ccnc(SCC(=O)c3ccc(OC)c(OC)c3)n2)cc1	/	132	.	.	.	.	.	.
O=C(C1=C[C@@H](c2ccc(C(F)(F)F)cc2)C[C@@H](OCCCCO)O1)N1CCN(Cc2ccccc2)CC1	/	73[inhibitor]	.	.	.	.	.	.
Cc1ccc(Cn2nnc3c(=O)n(CC(=O)N4CCCc5ccccc54)cnc32)cc1	/	.	.	.	.	/	/	/
Cc1cccc(NC(=O)C2CCCN(S(=O)(=O)c3ccc4[nH]c(=O)ccc4c3)C2)n1 (centres undefined)	/	.	.	.	/	/	/	/
CC(=O)Nc1ccc(NC(=O)c2c(C)noc2C)cc1	/	.	.	.	/	/	/	/
